Results on 4 sequences are retold here after patent US20220289795, “EFFICIENT METHOD FOR PREPARING PPR PROTEIN AND USE OF THE SAME” (EditForce, Inc., published 2022).

The assay concerns the target T1, NL_v2_PPR7 (Artificial Sequence).
T1 chain: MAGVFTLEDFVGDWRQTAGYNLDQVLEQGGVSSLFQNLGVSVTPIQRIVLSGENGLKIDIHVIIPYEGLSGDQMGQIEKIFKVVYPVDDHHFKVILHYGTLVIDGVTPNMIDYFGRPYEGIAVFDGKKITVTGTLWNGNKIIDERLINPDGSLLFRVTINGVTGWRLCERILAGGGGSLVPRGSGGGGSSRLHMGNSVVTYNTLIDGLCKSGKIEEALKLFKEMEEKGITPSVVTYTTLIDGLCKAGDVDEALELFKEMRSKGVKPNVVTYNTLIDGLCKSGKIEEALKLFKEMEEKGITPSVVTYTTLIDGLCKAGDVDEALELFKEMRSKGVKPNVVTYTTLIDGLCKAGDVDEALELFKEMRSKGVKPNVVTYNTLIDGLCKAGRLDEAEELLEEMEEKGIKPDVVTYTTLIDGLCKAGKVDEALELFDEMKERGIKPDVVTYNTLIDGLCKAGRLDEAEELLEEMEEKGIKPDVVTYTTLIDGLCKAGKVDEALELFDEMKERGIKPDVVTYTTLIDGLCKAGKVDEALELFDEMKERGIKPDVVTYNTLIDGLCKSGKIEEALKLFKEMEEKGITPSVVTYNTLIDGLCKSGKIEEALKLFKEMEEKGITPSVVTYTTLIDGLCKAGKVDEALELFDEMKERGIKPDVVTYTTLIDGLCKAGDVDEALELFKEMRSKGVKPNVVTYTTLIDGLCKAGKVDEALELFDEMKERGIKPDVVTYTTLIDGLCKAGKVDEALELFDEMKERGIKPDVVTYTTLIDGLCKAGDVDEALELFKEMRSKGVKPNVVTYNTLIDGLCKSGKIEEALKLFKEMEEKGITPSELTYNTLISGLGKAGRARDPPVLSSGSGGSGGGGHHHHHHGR
The experiment in a line: RPB-ELISA. Conditions: tags: N-terminal luciferase, C-terminal 6xHis; label: 5'-biotin; ssRNA. The procedure:
RNA probes consisting of a designed 30-base sequence containing 18 bases of the target sequence and modified by biotinylation at the 5′ end (RNA_1, RNA_2, RNA_3, RNA_4, and RNA_5, SEQ ID NOS: 61 to 65) were synthesized (Grainer). To a streptavidin-coated plate (Thermo fisher), the 5′-end biotinylated RNA probes were added, reaction was allowed at room temperature for 30 minutes, and the plate was washed with a lysis buffer (20 mM Tris-HCl, pH 7.6, 150 mM NaCl, 5 mM MgCl₂, 0.5% NP-40, 1 mM DTT, 0.1% BSA). For background measurement, wells to which RNA was not added, but 100 μL of the lysis buffer, 1 μL of 100 mM DTT, and 1 μL of 40 unit/4 RNase inhibitor (Takara, 2313A) were added were also prepared. Then, 200 μL of a blocking buffer (20 mM Tris-HCl, pH 7.6, 150 mM NaCl, 5 mM MgCl₂, 0.5% NP-40, 1 mM DTT, 1% BSA) was added, and the plate surface was blocked at room temperature for 30 minutes. Then, 100 μL of E. coli lysate containing luciferase-fused PPR protein having a luminescence level of 1.5×10⁸ LU/μL was added to each well, and the binding reaction was allowed at room temperature for 30 minutes. The well was washed 5 times with 200 μL of a washing buffer (20 mM Tris-HCl, pH 7.6, 150 mM NaCl, 5 mM MgCl₂, 0.5% NP-40, 1 mM DTT). […] The background (luminescence signal value obtained with adding the PPR protein and without adding RNA) was subtracted from the luminescences of the samples to which a solution containing each RNA and PPR protein was added, and the obtained values were used as the binding powers between the PPR protein and RNA.
By using the v2 motif, PPR proteins for 23 kinds of target sequences (T_1 to T_3, and T_5 to T_24, SEQ ID NOS: […]) were prepared (NL_v2_PPR1 to 3, and NL_v2_PPR5 to 24, SEQ ID NOS: 56 to 58 and 70 to 88), and RPB-ELISA was used to analyze bindings of all the combinations. The experimental method was the same as that used in Example 3.
On to GACUCAGGAAUCGGCUCU, for which the binding signal is 20.5 log2 luminescence. The same measure for GGUUAGAGAUACAGUGUG: 20.6 log2 luminescence; for GGUGGUGAGGCCCUGGGC: 21.4 log2 luminescence.

For GUCAGAGGGUUCUGGAUU, the binding signal amounted to 21.1 log2 luminescence.
